Results filed as inconclusive are left out. Activity calls are given as the source filed them. The call rests on the fitted dose curve; in most records, active means well fitted curve in the direction sought with a large enough effect; inconclusive means small, poorly fitted or top-dose-only effect, or another doubt; inactive means no such curve, though single readings can be large; an effect the other way counts as inactive or inconclusive.
Assays:
NIH3T3 = test: qHTS assay to identify novel small-molecules to repurpose for Merkel cell carcinoma treatment (AID 1296009); conditions: MCC and control cell lines, CellTiter-Glo viability, 72 h; at 44.8 µM (top of the series) unless noted; further: nearly all actives have a fitted effect of over 60% in size
Procedure, shortened: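 qHTS format: cells treated with library compounds in DMSO across 8 (NPC) or 11 (MIPE) concentrations. Readout after 72 hr at 37 degree celsius was CellTiter-Glo luminescence.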

C33A = test: Primary qHTS to identify gynecologic anti-cancer compounds using libraries of approved drugs and bioactive compounds (AID 1345084); conditions: Gynecologic cancer cell panel viability, ATPlite luminescence, 48 h; series mostly up to 57.5 µM; further: on the % scale 0 is the no-effect control and ±100 the full control effect; nearly all actives have a fitted effect of over 55% in size
Procedure, shortened: (§1)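 Five-concentration response, 48 h; readout is ATP-driven luciferase luminescence.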

CAOV3 = test: as above; conditions: Gynecologic cancer cell panel viability, ATPlite luminescence, 48 h; series mostly up to 57.5 µM
Procedure, shortened: as §1

CASKI = test: as above; conditions: Gynecologic cancer cell panel viability, ATPlite luminescence, 48 h; series mostly up to 57.5 µM
Procedure, shortened: as §1

Es-2 = test: as above; conditions: Gynecologic cancer cell panel viability, ATPlite luminescence, 48 h; series mostly up to 57.5 µM
Procedure, shortened: as §1

HeLa = test: as above; conditions: Gynecologic cancer cell panel viability, ATPlite luminescence, 48 h; series mostly up to 57.5 µM
Procedure, shortened: as §1

Hek293T = test: as above; conditions: Gynecologic cancer cell panel viability, ATPlite luminescence, 48 h, control line for the selectivity index; series mostly up to 57.5 µM
Procedure, shortened: as §1

CC(C)(C)NCc1cc(Nc2ccnc3cc(Cl)ccc23)c2c(c1O)CCCC2
inactive: outcome (NIH3T3) inactive [at 0.588 µM] | activity change, negative = cytotoxicity (C33A) 15.8% [at 0.462 µM] | activity change, negative = cytotoxicity (CAOV3) -2.51% [at 0.462 µM] | activity change, negative = cytotoxicity (CASKI) 10.8% [at 0.462 µM] | activity change, negative = cytotoxicity (Es-2) 6.55% [at 0.462 µM] | activity change, negative = cytotoxicity (HeLa) 9.09% [at 0.462 µM] | activity change, negative = cytotoxicity (Hek293T) -0.834% [at 0.462 µM]

C=C1CC2C3(C)C(O)CC(=O)C(C)(C)C3C(OC(C)=O)C(OC(C)=O)C2(C)C2C(=O)OC(C)(C(=O)OC)C(=O)C12C (stereo not drawn)
inactive: outcome (NIH3T3) inactive [at 17.4 µM] | Potency (C33A) | Potency (CAOV3) | Potency (CASKI) | Potency (Es-2) | Potency (HeLa) | Potency (Hek293T)

CCn1c2ccccc2c2cc(CNC)ccc21
inactive: outcome (NIH3T3) | Potency (C33A) | Potency (CAOV3) | Potency (CASKI) | Potency (Es-2) | Potency (HeLa) | Potency (Hek293T)

O=C(/C=C/c1ccc(O)cc1)OC[C@]12O[C@H]1[C@@H](O)[C@@H]1C=CO[C@@H](O[C@@H]3O[C@H](CO)[C@@H](O)[C@H](O)[C@H]3O)[C@@H]12
inactive: outcome (NIH3T3) inactive [at 17.4 µM] | Potency (C33A) | Potency (CAOV3) | Potency (CASKI) | Potency (Es-2) | Potency (HeLa) | Potency (Hek293T)

CC1(CO)CC2C(O)C(=O)C3(CO)CC3(C)C2C1 (stereo not drawn)
inactive: outcome (NIH3T3) | Potency (C33A) | Potency (CAOV3) | Potency (CASKI) | Potency (Es-2) | Potency (HeLa) | Potency (Hek293T)

C=CCc1ccc(O[C@@H]2O[C@H](CO[C@@H]3O[C@@H](C)[C@H](O)[C@@H](O)[C@H]3O)[C@@H](O)[C@H](O)[C@H]2O)cc1
inactive: outcome (NIH3T3) inactive [at 17.4 µM] | Potency (C33A) | Potency (CAOV3) | Potency (CASKI) | Potency (Es-2) | Potency (HeLa) | Potency (Hek293T)

O=C(CCCCc1ccc2ccccc2c1)C(F)(F)F
inactive: outcome (NIH3T3) inactive [at 92 µM] | Potency (C33A) | Potency (CAOV3) | Potency (CASKI) | Potency (Es-2) | Potency (HeLa) | Potency (Hek293T)

CC(C)(C)NCC(O)COc1cccc2c1CCCC2=O (stereo not drawn)
inactive: outcome (NIH3T3) | Potency (C33A) | Potency (CAOV3) | Potency (CASKI) | Potency (Es-2) | Potency (HeLa) | Potency (Hek293T)

CN[C@@H]1[C@@H](O)[C@@H](O[C@@H]2[C@@H](O)[C@H](O[C@H]3O[C@H](CN)[C@@H](O)[C@H](O)[C@H]3O)[C@@H](N)C[C@H]2NC(=O)[C@@H](O)CN)OC[C@]1(C)O
inactive: outcome (NIH3T3) | Potency (C33A) | Potency (CAOV3) | Potency (CASKI) | Potency (Es-2) | Potency (HeLa) | Potency (Hek293T)

CC1(O)CCC2C(C(=O)O)=COC(OC3OC(CO)C(O)C(O)C3OC(=O)/C=C/c3ccc(O)cc3)C21 (stereo not drawn)
inactive: outcome (NIH3T3) inactive [at 17.4 µM] | Potency (C33A) | Potency (CAOV3) | Potency (CASKI) | Potency (Es-2) | Potency (HeLa) | Potency (Hek293T)

CC1OC(OC2C(O)C(C(=O)O)OC(OC3CCC4(C)C(CCC5(C)C4C=CC4=C6CC(C)(C)CC(O)C6(C)CCC45C)C3(C)C)C2OC2OCC(O)C(O)C2O)C(O)C(O)C1O (stereo not drawn)
inactive: outcome (NIH3T3) inactive [at 9.27 µM] | activity change, negative = cytotoxicity (C33A) 25.5% [at 11.6 µM] | activity change, negative = cytotoxicity (CAOV3) 25.6% [at 11.6 µM] | activity change, negative = cytotoxicity (CASKI) 17.4% [at 11.6 µM] | activity change, negative = cytotoxicity (Es-2) -1.97% [at 11.6 µM] | activity change, negative = cytotoxicity (HeLa) -2.13% [at 11.6 µM] | activity change, negative = cytotoxicity (Hek293T) -1.86% [at 11.6 µM]

CNC(=O)c1ccc2cc([C@@]3(O)CCn4cncc43)ccc2c1
inactive: outcome (NIH3T3) | Potency (C33A) | Potency (CAOV3) | Potency (CASKI) | Potency (Es-2) | Potency (HeLa) | Potency (Hek293T)

CC(/C=C/C1(O)C(C)(C)CC(O)CC1(C)O)OC1OC(CO)C(O)C(O)C1O (stereo not drawn)
inactive: outcome (NIH3T3) inactive [at 17.4 µM] | Potency (C33A) | Potency (CAOV3) | Potency (CASKI) | Potency (Es-2) | Potency (HeLa) | Potency (Hek293T)

C[C@@H](Nc1cc(NS(=O)(=O)N2CCC2)nc(SCc2cccc(F)c2F)n1)[C@@H](O)CO
inactive: outcome (NIH3T3) | Potency (C33A) | Potency (CAOV3) | Potency (CASKI) | Potency (Es-2) | Potency (HeLa) | Potency (Hek293T)

OC[C@H]1O[C@@H](Oc2ccc(O)c3cccc(O)c23)[C@H](O)[C@@H](O)[C@@H]1O
inactive: outcome (NIH3T3) | Potency (C33A) | Potency (CAOV3) | Potency (CASKI) | Potency (Es-2) | Potency (HeLa) | Potency (Hek293T)

CC(C)(O)C1CC=C(C(=O)OCC2OC(Oc3c(O)cc(C(=O)O)cc3O)C(O)C(O)C2O)CC1 (stereo not drawn)
inactive: outcome (NIH3T3) inactive [at 17.4 µM] | Potency (C33A) | Potency (CAOV3) | Potency (CASKI) | Potency (Es-2) | Potency (HeLa) | Potency (Hek293T)

CC[C@H](/C=C/[C@@H](C)[C@H]1CC[C@H]2[C@@H]3CC=C4C[C@@H](O)CC[C@]4(C)[C@H]3CC[C@]12C)C(C)C
inactive: outcome (NIH3T3) inactive [at 4.96 µM] | activity change, negative = cytotoxicity (C33A) 8.42% [at 6.55 µM] | activity change, negative = cytotoxicity (CAOV3) 7.88% [at 6.55 µM] | activity change, negative = cytotoxicity (CASKI) 17.1% [at 6.55 µM] | activity change, negative = cytotoxicity (Es-2) 0.911% [at 6.55 µM] | activity change, negative = cytotoxicity (HeLa) -1.7% [at 6.55 µM] | activity change, negative = cytotoxicity (Hek293T) 4.66% [at 6.55 µM]

O=C(NCc1ccc(OC(F)(F)F)cc1)C1c2ccccc2C(=O)N1C1CCOCC1 (stereo not drawn)
inactive: outcome (NIH3T3) | Potency (C33A) | Potency (CAOV3) | Potency (CASKI) | Potency (Es-2) | Potency (HeLa) | Potency (Hek293T)

COC(=O)C12C(=O)C(C)=C(O)C1(C)C(C)=CC1C34CCC(OC3=O)C(C)(C)C4CCC12C (stereo not drawn)
inactive: outcome (NIH3T3) inactive [at 17.4 µM] | Potency (C33A) | Potency (CAOV3) | Potency (CASKI) | Potency (Es-2) | Potency (HeLa) | Potency (Hek293T)

From PubChem BioAssay (NCATS)
